Measurements from PubChem BioAssay (Tox21).
Several values for one entry are separate records, joined by “and”; a condition that tells them apart may be missing. Identical values can stand only once. A structure can be active in one record and inactive in another. Activity calls are given as the source filed them. Unless noted, calls come from the whole dose curve; as a rule, active = well fitted curve in the direction sought with a large enough effect in the repeat runs; inconclusive = weak or mixed curves; inactive = no such curve, though single readings can be large; an effect the other way counts as inactive or inconclusive.

Experiments:
[1] = qHTS assay to identify small molecule antagonists of the glucocorticoid receptor (GR) signaling pathway - cell viability counter screen (AID 720693); note: nearly all actives have a fitted effect of over 55% in size
[2] = qHTS assay for identifying genotoxic compounds that show differential cytotoxicity against isogenic chicken DT40 cell lines with known DNA damage response pathways - wild type cell line (AID 743012); note: nearly all actives have a fitted effect of over 60% in size; note: potency is the fitted concentration of half-maximal effect
Method in brief: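 CellTiter-Glo luminescence readout of viability in wild type DT40 cells after 40 h compound exposure at 37 C/5% CO2; 300 cells/well; reagent incubated 30 min at room temperature before reading.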

[3] = qHTS assay for identifying genotoxic compounds that show differential cytotoxicity against isogenic chicken DT40 cell lines with known DNA damage response pathways - Rev3 mutant cell line (AID 743014); note: nearly all actives have a fitted effect of over 55% in size; note: potency is the fitted concentration of half-maximal effect
[4] = qHTS assay for identifying genotoxic compounds that show differential cytotoxicity against isogenic chicken DT40 cell lines with known DNA damage response pathways - Rad54/Ku70 mutant cell line (AID 743015); note: nearly all actives have a fitted effect of over 60% in size; note: potency is the fitted concentration of half-maximal effect
[5] = qHTS assay to identify small molecule antagonists of the androgen receptor (AR) signaling pathway - cell viability counter screen (AID 743033; note: nearly all actives have a fitted effect of over 45% in size)
[6] = qHTS assay to identify small molecule antagonists of the androgen receptor (AR) signaling pathway using the MDA cell line - cell viability counter screen (AID 743041; note: nearly all actives have a fitted effect of over 45% in size)
Method in brief: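 Cytotoxicity counter screen: MDA-kb2 AR-luc cells, compound + R1881, 16 h, 37C, 0% CO2; CellTiter-Fluor added at 15.5 h, fluorescence read after 30 min.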

[7] = qHTS assay to identify small molecule antagonists of the thyroid receptor (TR) signaling pathway - cell viability counter screen (AID 743064); note: nearly all actives have a fitted effect of over 50% in size; note: potency is the fitted concentration of half-maximal effect
Method in brief: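 Same-well viability check: GH3.TRE-Luc cells stimulated with 1 nM T3 alongside test compound for 23.5 h, followed by CellTiter-Fluor fluorescence.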

[8] = qHTS assay to identify small molecule antagonists of the thyroid receptor (TR) signaling pathway (AID 743065); note: nearly all actives have a fitted effect of over 55% in size; note: potency is the fitted concentration of half-maximal effect
Method in brief: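 GH3.TRE-Luc rat pituitary cells (two TREs driving luciferase) were dosed with compound, then stimulated with 1 nM T3 (final) for 23.5 h at 37 C. ONE-Glo luminescence was the read-out, with CellTiter-Fluor fluorescence as the cytotoxicity counter-screen.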

[9] = tested on: thyroid hormone receptor (rat, GH3 cells); test: qHTS assay to identify small molecule agonists of the thyroid receptor (TR) signaling pathway (AID 743066; calls by dose curve)
[10] = qHTS assay to identify small molecule antagonists of the estrogen receptor alpha (ER-alpha) signaling pathway - cell viability counter screen (AID 743074; calls by dose curve;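 note: HEK293 cells carrying ER-alpha-UAS-bla reporter stimulated with 17beta-estradiol; nearly all actives have a fitted effect of over 45% in size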)
[11] = qHTS assay to identify small molecule antagonists of the estrogen receptor alpha (ER-alpha) signaling pathway using the BG1 cell line - cell viability counter screen (AID 743081);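 note: compound given together with 17beta-estradiol as the ER stimulus; series mostly up to about 70 µM; nearly all actives have a fitted effect of over 45% in size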
Aromatase (Homo sapiens) = Aromatase (Homo sapiens) (UniProt P11511); test: qHTS assay to identify aromatase inhibitors (AID 743083); note: series mostly up to about 70 µM; nearly all actives have a fitted effect of over 55% in size
[12] = target: Estrogen receptor (Homo sapiens) (UniProt P03372); test: qHTS assay to identify small molecule antagonists of the estrogen receptor alpha (ER-alpha) signaling pathway (AID 743069; active = well fitted curve in the direction sought with a large enough effect in the signal ratio in the repeat runs, not every such curve was filed as active; inconclusive = weak or mixed curves, or effect the other way; inactive = no such curve, though single readings can be large or run the other way; the % refers to the signal ratio)
Method in brief: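 Beta-lactamase FRET fluorescence is read after 2 hr at room temperature with LiveBLAzer B/G substrate. Before that, ER-alpha-bla HEK293 cells sit 4 hr after plating, then receive compound plus 17beta-estradiol and incubate 18 hr at 37C.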

[13] = target: Estrogen receptor (Homo sapiens) (UniProt P03372); test: qHTS assay to identify small molecule agonists of the estrogen receptor alpha (ER-alpha) signaling pathway (AID 743075; calls by dose curve;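 note: HEK293 GripTite cells with ER-alpha and UAS-driven beta-lactamase reporter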; note: potency is the fitted concentration of half-maximal effect)
[14] = target: Estrogen receptor (Homo sapiens) (UniProt P03372); test: qHTS assay to identify small molecule agonists of the estrogen receptor alpha (ER-alpha) signaling pathway using the BG1 cell line (AID 743079); note: nearly all actives have a fitted effect of over 20% in size; note: potency is the fitted concentration of half-maximal effect
[15] = qHTS assay to identify small molecule antagonists of the estrogen receptor alpha (ER-alpha) signaling pathway using the BG1 cell line (AID 743080; calls by dose curve;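 note: BG1 cells stimulated with 17beta-estradiol alongside compound; series mostly up to about 70 µM; nearly all actives have a fitted effect of over 25% in size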)
Method in brief: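 Readout is ONE-Glo luminescence, taken 30 min at room temperature after reagent addition, preceded by a CellTiter-Fluor viability read; BG1-Luc-4E2 cells had received compound and 17beta-estradiol for 21.5 h at 37 C.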

[16] = target: Androgen receptor (Homo sapiens) (UniProt P10275); test: qHTS assay to identify small molecule antagonists of the androgen receptor (AR) signaling pathway (AID 743035; active = well fitted inhibition curve with a large enough effect in the signal ratio in the repeat runs, not every such curve was filed as active; inconclusive = weak or mixed curves, or effect the other way; inactive = no such curve, though single readings can be large or run the other way; the % refers to the signal ratio)
Method in brief: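 AR-bla HEK293 reporter cells; 4 h settle at 37C/5% CO2; compound + R1881 agonist, 16 h at 37C; LiveBLAzer B/G FRET substrate 2 h RT; fluorescence intensity read. qHTS format.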

[17] = target: Androgen receptor (Homo sapiens) (UniProt P10275); test: qHTS assay to identify small molecule agonists of the androgen receptor (AR) signaling pathway (AID 743036; active = well fitted activation curve with a large enough effect in the signal ratio in the repeat runs, with a control signal flat, not every such curve was filed as active; inconclusive = weak or mixed curves, or effect the other way; inactive = no such curve, though single readings can be large or run the other way; the % refers to the signal ratio)
Method in brief: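 Agonist activity was scored by beta-lactamase reporter fluorescence in stably transfected HEK293 cells exposed to compounds for 16 h at 37C and 5% CO2. Substrate loading took 2 h at room temperature.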

[18] = target: Androgen receptor (Homo sapiens) (UniProt P10275); test: qHTS assay to identify small molecule agonists of the androgen receptor (AR) signaling pathway using the MDA cell line (AID 743040; note: nearly all actives have a fitted effect of over 20% in size)
Method in brief: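 Luciferase read-out, ONE-Glo, 30 min RT. Cells: MDA-kb2 AR-luc, MMTV promoter with AR and GR response elements. Compound exposure 16 h, 37C, 0% CO2, after 5 h pre-incubation. qHTS agonist mode.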

[19] = target: Androgen receptor (Homo sapiens) (UniProt P10275); test: qHTS assay to identify small molecule antagonists of the androgen receptor (AR) signaling pathway using the MDA cell line (AID 743042; note: nearly all actives have a fitted effect of over 55% in size)
Method in brief: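 MDA-kb2 breast carcinoma cells carrying MMTV-luciferase (AR/GR responsive) were co-treated with compounds and the agonist R1881 for 16 h at 37C. Inhibition read as ONE-Glo luminescence; CellTiter-Fluor fluorescence measured in parallel for cytotoxicity.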
% is set by controls: 0 for no effect and ±100 for the full control effect.

Sequence of Androgen receptor (Homo sapiens) (P10275 whole entry, looked up): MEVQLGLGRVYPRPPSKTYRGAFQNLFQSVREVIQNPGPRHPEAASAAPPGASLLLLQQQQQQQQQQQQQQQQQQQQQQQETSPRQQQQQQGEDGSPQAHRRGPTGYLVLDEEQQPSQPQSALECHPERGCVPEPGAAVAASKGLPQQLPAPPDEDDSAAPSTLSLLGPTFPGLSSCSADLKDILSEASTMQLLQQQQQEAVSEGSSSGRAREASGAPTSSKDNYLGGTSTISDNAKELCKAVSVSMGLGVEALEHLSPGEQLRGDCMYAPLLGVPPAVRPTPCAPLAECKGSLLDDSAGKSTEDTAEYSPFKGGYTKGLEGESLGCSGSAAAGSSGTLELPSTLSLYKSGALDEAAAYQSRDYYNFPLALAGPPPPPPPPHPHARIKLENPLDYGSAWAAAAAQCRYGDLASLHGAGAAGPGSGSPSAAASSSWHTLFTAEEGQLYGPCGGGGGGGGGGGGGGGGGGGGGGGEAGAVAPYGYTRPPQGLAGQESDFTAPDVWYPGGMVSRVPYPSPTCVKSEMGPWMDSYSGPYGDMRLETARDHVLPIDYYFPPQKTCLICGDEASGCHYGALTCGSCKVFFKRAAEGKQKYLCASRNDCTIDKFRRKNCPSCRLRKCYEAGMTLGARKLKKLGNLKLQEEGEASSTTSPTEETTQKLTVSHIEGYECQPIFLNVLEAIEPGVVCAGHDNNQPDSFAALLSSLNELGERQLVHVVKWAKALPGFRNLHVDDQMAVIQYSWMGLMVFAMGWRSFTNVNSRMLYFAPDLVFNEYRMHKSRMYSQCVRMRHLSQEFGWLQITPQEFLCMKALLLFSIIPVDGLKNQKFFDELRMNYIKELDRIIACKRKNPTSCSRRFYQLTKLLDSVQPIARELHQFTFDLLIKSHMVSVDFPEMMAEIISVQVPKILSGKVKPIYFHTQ
Sequence of Aromatase (Homo sapiens) (P11511 whole entry, looked up): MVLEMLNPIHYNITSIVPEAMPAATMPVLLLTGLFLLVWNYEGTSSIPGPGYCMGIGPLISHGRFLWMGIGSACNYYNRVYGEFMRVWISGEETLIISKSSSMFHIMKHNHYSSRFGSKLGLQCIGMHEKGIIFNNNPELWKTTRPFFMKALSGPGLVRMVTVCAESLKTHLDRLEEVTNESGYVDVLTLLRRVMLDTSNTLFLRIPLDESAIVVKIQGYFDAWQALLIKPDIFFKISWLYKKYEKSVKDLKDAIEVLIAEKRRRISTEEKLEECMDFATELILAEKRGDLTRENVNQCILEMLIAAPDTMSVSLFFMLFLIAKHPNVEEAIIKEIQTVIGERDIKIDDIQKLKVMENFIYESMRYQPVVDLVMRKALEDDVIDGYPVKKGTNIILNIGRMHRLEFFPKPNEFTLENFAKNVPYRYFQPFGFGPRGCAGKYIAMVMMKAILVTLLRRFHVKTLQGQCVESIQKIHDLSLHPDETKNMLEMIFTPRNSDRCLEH
Sequence of Estrogen receptor (Homo sapiens) (P03372 whole entry, looked up): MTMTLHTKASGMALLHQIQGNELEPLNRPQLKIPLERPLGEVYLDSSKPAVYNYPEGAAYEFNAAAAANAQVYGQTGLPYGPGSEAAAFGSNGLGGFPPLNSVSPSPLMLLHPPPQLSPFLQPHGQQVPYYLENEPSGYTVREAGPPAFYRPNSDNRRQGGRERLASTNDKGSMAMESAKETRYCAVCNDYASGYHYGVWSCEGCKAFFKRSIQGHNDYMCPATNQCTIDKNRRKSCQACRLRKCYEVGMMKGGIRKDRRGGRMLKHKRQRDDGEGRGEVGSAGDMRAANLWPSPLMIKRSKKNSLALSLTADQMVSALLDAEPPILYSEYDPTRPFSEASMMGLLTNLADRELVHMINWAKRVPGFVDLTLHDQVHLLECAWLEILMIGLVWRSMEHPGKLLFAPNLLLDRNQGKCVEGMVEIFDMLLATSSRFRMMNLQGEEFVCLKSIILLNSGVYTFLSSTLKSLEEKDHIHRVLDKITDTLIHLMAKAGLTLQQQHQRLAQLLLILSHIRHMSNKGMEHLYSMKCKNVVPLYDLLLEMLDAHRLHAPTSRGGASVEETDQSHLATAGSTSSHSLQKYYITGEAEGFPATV

O=[N+]([O-])c1ccc(Oc2ccc(Cl)cc2Cl)cc1
active: Potency [4] 61.1 µM
inactive: outcome [1] | outcome [5] | outcome [6] | Potency [7] | Potency [8] | outcome [9] | Potency [10] | outcome [11] | Potency (Aromatase (Homo sapiens))
inactive and 61.1 µM (active): Potency [2] | Potency [3]

CCC[CH2][Sn]([Cl])([Cl])[Cl]
inactive: outcome [1] | Potency [2] | Potency [3] | Potency [4] | outcome [5] | outcome [6] | Potency [7] | Potency [8] | outcome [9] | Potency [12] | Potency [10] | Potency [13] | Potency [14] | Potency [15] | outcome [11] | Potency (Aromatase (Homo sapiens))

Nc1ccccc1C(=O)O
inactive: outcome [1] | Potency [2] | Potency [3] | Potency [4] | outcome [5] | outcome [6] | Potency [7] | Potency [8] | outcome [9] | Potency [12] | Potency [10] | Potency [13] | Potency [14] | Potency [15] | outcome [11] | Potency (Aromatase (Homo sapiens))

ClCc1cccnc1
inactive: outcome [1] | Potency [2] | Potency [3] | Potency [4] | outcome [5] | outcome [6] | Potency [7] | Potency [8] | outcome [9] | Potency [12] | Potency [10] | Potency [13] | Potency [14] | Potency [15] | outcome [11] | Potency (Aromatase (Homo sapiens))

Nc1ccc(Cc2ccc(N)cc2)cc1
inactive: outcome [1] | Potency [2] | Potency [4] | outcome [5] | outcome [6] | Potency [7] | Potency [8] | outcome [9] | Potency [10] | outcome [11] | Potency (Aromatase (Homo sapiens))
inactive and 48.6 µM (active): Potency [3]

CCCCCCCCCCCC#N
inactive: outcome [1] | Potency [2] | Potency [3] | Potency [4] | outcome [5] | outcome [6] | Potency [7] | Potency [8] | outcome [9] | Potency [10] | outcome [11] | Potency (Aromatase (Homo sapiens))

Cc1ccc([N+](=O)[O-])cc1C
inactive: outcome [1] | Potency [2] | Potency [3] | Potency [4] | outcome [5] | outcome [6] | Potency [7] | Potency [8] | outcome [9] | Potency [12] | Potency [10] | Potency [13] | Potency [14] | Potency [15] | outcome [11] | Potency (Aromatase (Homo sapiens))

Cc1cc(-c2cc(C)c(N)c(C)c2)cc(C)c1N
inactive: outcome [1] | Potency [2] | Potency [3] | Potency [4] | outcome [5] | outcome [6] | Potency [7] | Potency [8] | outcome [9] | Potency [12] | Potency [10] | Potency [13] | Potency [14] | Potency [15] | outcome [11] | Potency (Aromatase (Homo sapiens))

OC(O)C(Cl)(Cl)Cl
inactive: outcome [1] | Potency [2] | Potency [3] | Potency [4] | outcome [5] | outcome [6] | Potency [7] | Potency [8] | outcome [9] | Potency [10] | outcome [11] | Potency (Aromatase (Homo sapiens))

CCCCN(CCCC)SN(C)C(=O)Oc1cccc2c1OC(C)(C)C2
active: Potency [2] 30.6 µM | Potency [3] 48.6 µM | Potency [4] 30.6 µM | Potency [8] 21.7 µM
inactive: outcome [1] | outcome [5] | outcome [6] | Potency [10] | Potency [13] | Potency [15] | outcome [11] | Potency (Aromatase (Homo sapiens))
inactive and 24.3 µM (active): Potency [7]
inactive and 54.5 µM (active): Potency [14]

O=S(=O)(c1ccc(O)cc1)c1ccc(O)cc1
inactive: outcome [1] | Potency [2] | Potency [3] | Potency [4] | outcome [5] | outcome [6] | Potency [7] | Potency [8] | outcome [9] | Potency [12] | Potency [10] | Potency [15] | outcome [11] | Potency (Aromatase (Homo sapiens))
active: Potency [13] 15.6 µM [inconclusive] and 24.5 µM [inconclusive] | Potency [14] 3.88 µM and 1.93 µM

CCCCN(CC)C(=O)SCCC
inactive: outcome [1] | Potency [2] | Potency [3] | Potency [4] | outcome [5] | Potency [16] | outcome [17] | outcome [18] | outcome [6] | outcome [19] | Potency [7] | Potency [8] | outcome [9] | Potency [12] | Potency [10] | Potency [13] | Potency [14] | Potency [15] | outcome [11] | Potency (Aromatase (Homo sapiens))

CC(C)N1C(=O)c2ccccc2NS1(=O)=O
inactive: outcome [1] | Potency [2] | Potency [3] | Potency [4] | outcome [5] | outcome [6] | Potency [7] | Potency [8] | outcome [9] | Potency [12] | Potency [10] | Potency [13] | Potency [14] | Potency [15] | outcome [11] | Potency (Aromatase (Homo sapiens))

c1ccc(-c2ccccc2)cc1
inactive: outcome [1] | Potency [2] | Potency [3] | Potency [4] | outcome [5] | Potency [16] | outcome [17] | outcome [18] | outcome [6] | outcome [19] | Potency [7] | Potency [8] | outcome [9] | Potency [12] | Potency [10] | Potency [13] | Potency [14] | Potency [15] | outcome [11] | Potency (Aromatase (Homo sapiens))

O=c1ccc(=O)[nH][nH]1
inactive: outcome [1] | Potency [2] | Potency [3] | Potency [4] | outcome [5] | Potency [16] | outcome [17] | outcome [18] | outcome [6] | outcome [19] | Potency [7] | Potency [8] | outcome [9] | Potency [10] | outcome [11] | Potency (Aromatase (Homo sapiens))

COC(=O)c1ccccc1N
inactive: outcome [1] | Potency [2] | Potency [3] | Potency [4] | outcome [5] | outcome [6] | Potency [7] | Potency [8] | outcome [9] | Potency [10] | outcome [11] | Potency (Aromatase (Homo sapiens))

C=C(C)CCl
inactive: outcome [1] | Potency [2] | Potency [3] | Potency [4] | outcome [5] | Potency [16] | outcome [17] | outcome [18] | outcome [6] | outcome [19] | activity change, negative = cytotoxic [7] -10.5% [at 8.44 µM] | Potency [8] | outcome [9] | Potency [12] | Potency [10] | Potency [13] | Potency [14] | Potency [15] | outcome [11] | Potency (Aromatase (Homo sapiens))
